Measured values as given in PubChem BioAssay (NCI).
This is part of a sample that, as a whole, favours compounds with a hit. Of some 83,000 tested, about 20% had one in any assay.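 Assay: single dose, 48 h. Readout: percent growth (0 = no net growth; negative = cell death). Active: <10.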 A number with no mark means an inactive call. Activity calls are given as the source filed them.

How the values were obtained:
Experiment in all cases: NCI-60 one-dose screen, 48 h (100 = growth as untreated, 0 = no growth, -100 = all killed)
Conditions in all cases: 10 µM
[1] = system: NCI-H23 lung
[2] = system: NCI-H226 lung
[3] = system: NCI-H322M lung
[4] = system: HOP-62 NSCLC
[5] = system: NCI-H460 lung
[6] = system: HOP-92 NSCLC
[7] = system: NCI-H522 lung
[8] = system: A549/ATCC NSCLC
[9] = system: 786-0 renal
[10] = system: COLO 205 colon
[11] = system: DU-145 prostate
[12] = system: K-562 leukemia
[13] = system: MALME-3M melanoma
[14] = system: MDA-MB-231 breast
[15] = system: SF-268 CNS
[16] = system: SF-295 CNS
[17] = system: SF-539 CNS
[18] = system: UACC-257 melanoma
[19] = system: M14 melanoma

SMILES | growth [1] | growth [2] | growth [3] | growth [4] | growth [5] | growth [6] | growth [7] | growth [8] | growth [9] | growth [10] | growth [11] | growth [12] | growth [13] | growth [14] | growth [15] | growth [16] | growth [17] | growth [18] | growth [19]
C/C(=C\c1ccc(O)cc1O)c1ccc2ccc(O)cc2[o+]1 | 45.8% | 66.2% | 78.1% | 54.9% | 56.8% | 83.8% | 55% | 91.9% | 52.9% | 116% | 25.8% | 72.7% | 56.8% | 39.6% | 116% | 80.6% | 72.4% | 84% | 73.3%
O=C(NO)c1ccc(Cn2ccc3c(NCc4ccccc4)ncnc32)cc1 | -74.3% (active) | 23.8% | 30.2% | 12.7% | 11.1% | -19% (active) | -51.5% (active) | 28.1% | 22.7% | -60.1% (active) | 10.3% | 12.2% | -5.08% (active) | -18% (active) | 19% | -68.2% (active) | -71.1% (active) | -20.8% (active) | -9.73% (active)
CCCCSc1nc(Nc2ccc(/C(C)=N/NC(N)=S)cc2)c(C#N)c(-c2ccccc2)n1 | 23.7% | 4.29% (active) | 59% | 41.1% | 12.1% | -19.7% (active) | 39.6% | 12.8% | 3.01% (active) | 59.6% | 36.2% | 33% | 35.2% | 18.3% | 67% | 24.7% | 19.3% | 90.3% | 76.6%
N#Cc1ccc(NC(=O)CSc2ccc(-c3ccc(Br)cc3)nn2)cc1 | 51.3% | 44.8% | 76.6% | 88.6% | 64.6% | 70.2% | 52% | 64.7% | 80.2% | 112% | 88.8% | 48.7% | 68.8% | 76.7% | 62.6% | 58.9% | 67.2% | 47.3% | 63.5%
CN1C(=O)N(C)C2SC(N/N=C/c3ccccc3)=NC21 (configuration not stated) | 79.5% | 98.1% | 98.3% | 76.9% | 68.9% | 111% | 60.4% | 72.4% | 82.3% | 92.5% | 97.1% | 19.2% | 61.6% | 56.5% | 82.9% | 66.6% | 64.5% | 90.5% | 48.4%
CC(=O)Nc1ccc(-c2cn(-c3cccc(C(=O)Nc4cc(CN5CCOCC5)cc(C(F)(F)F)c4)c3)nn2)cn1 | -92.6% (active) | -74% (active) | -94.3% (active) | -64.1% (active) | -65.3% (active) | -77.5% (active) | -53.2% (active) | -74.7% (active) | -86% (active) | -91.5% (active) | -40% (active) | 0.612% (active) | -97.1% (active) | -95.7% (active) | -27.5% (active) | -88.6% (active) | -100% (active) | -81.5% (active) | -90.3% (active)
O/N=C(\CSc1nnc(-c2c[nH]c3ccccc23)n1-c1ccccc1)c1ccc(Br)cc1 | 14.1% | 6.3% (active) | -72.7% (active) | -54.8% (active) | -21.9% (active) | -11.2% (active) | -29.7% (active) | -18.2% (active) | 34.7% | -41.2% (active) | -88.5% (active) | -11.1% (active) | -10.2% (active) | -84.2% (active) | -55.6% (active) | -15% (active) | -64.9% (active) | -8.6% (active) | -67.7% (active)
CCCn1c(=O)c2[nH]c(-c3ccc(OCc4nc5ccc(C(F)(F)F)cc5[nH]4)cc3)nc2n(CCC)c1=O | 11.1% | 37.8% | 69.2% | 87% | 41.4% | 67.7% | 23.6% | 46.7% | 42.8% | 59.3% | 58.3% | 34.9% | 14.2% | 11.1% | 57.2% | 38.8% | 1.94% (active) | 65.5% | 59.5%
